From PubChem BioAssay (NCI) come the findings set out here.

This is part of a sample that, as a whole, favours compounds with a hit. Of some 83,000 tested, about 20% had one in any assay.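 Step 1: grow cells in 96-well plates. Step 2: add test compound at a single concentration. Step 3: incubate 48 h. Step 4: record percent growth.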 Values without a mark were called inactive. The source made the active and inactive calls. Rule for the calls: active = growth percent below 10; inactive = the rest.

The test system of the experiment is HL-60(TB) leukemia. Nature of the experiment: NCI-60 one-dose screen, 48 h (100 = growth as untreated, 0 = no growth, -100 = all killed). As to conditions: 10 µM unless noted.
Turning to `COc1cc2nc(Nc3cccc(Cl)c3)nc(N)c2cc1OC`, the growth is 87.1%.
With `CSC1=Nc2c(c(C)c(-c3ccccc3)n2CCCCl)C2=NC(=O)CN12` the figure was 27.4%; with `Brc1ccc(-c2nn(-c3ccccc3)cc2-c2nn[nH]n2)s1`, 103%.
Consider `Cc1ccc(C2CC(c3nc(-c4ccc(Cl)cc4)oc3C)=NN2C(=O)c2ccncc2)cc1` (stereo not given), for which the growth is 97.7%.
`CCCCCc1nc2c(c3c1CCCC3)CCCC2`: the growth is -15.2% (active).
The figure for `O=C(O)c1cn(C2CC2)c2cc(N3CCN(C(=O)C[n+]4ccccc4)CC3)c(F)cc2c1=O` is 112%.
For `COCCCNc1nc(NC(=O)c2cc(OC)cc(OC)c2)cc(-c2cccnc2)n1`, the growth was 90.2%.
As for `CC(C)NC(=O)N/C=C(\C#N)C(N)=O`, the growth was 137%.
With `Cc1nc2c3c(ncn2n1)Oc1c(c(=O)[nH]c2ccccc12)C3c1ccc(Cl)cc1` (stereo not given) the figure was 98%; with `Cc1ccc(-c2csc(N)n2)cc1`, 112%; with `COc1ccc(OC)c(-c2c(C#N)c(-c3ccco3)nc3c2c(-c2ccccc2)nn3-c2ccccc2)c1`, 105%.
With `Fc1ccc2c(-c3cncn3CCc3ccccc3)c[nH]c2c1` the figure was 85.8%; with `O=C(C(=O)c1cc(Br)ccc1O)c1cc(Br)ccc1O`, 27.4%; with `COc1cccc(-c2nc3sccn3c2/C=C/C(=O)c2ccc(C(F)(F)F)cc2)c1`, 46.2%.
With `CC(=O)NC1=C(C#N)C(c2ccccc2Cl)c2c(ccc3ccccc23)O1` (stereo not given) the figure was 29.7%; with `O=c1[nH]nc(-c2ccc(Cl)cc2)cc1Cc1cccc([N+](=O)[O-])c1`, 109%.
Turning to `COc1ccc(C[n+]2c3ccccc3n3c4ccc(N)cc4ccc32)c(OC)c1OC`, the growth was -6.46% (active).
The figure for `Cc1csc(N/N=C/c2ccncc2)n1` is 92.6%; for `Brc1cccc(-n2ncc3c(Nc4ccc(-c5nnc(-c6ccccc6)o5)cc4)ncnc32)c1` it is 122%.
Take `COc1cc(C(=O)Nc2cc(OC)c3ccn(C)c3c2)cc2c1C[C@]1(C)CC[C@@H](O)C(C)(C)[C@H]1O2`: the growth is 1.14% (active).
In the case of `CCN(CCCCCCN1CC(=O)N(CCCCCCN(CC)Cc2ccccc2OC)CC1=O)Cc1ccccc1OC`, the growth is 60.6%.
Turning to `CCCCn1sc(=O)n(Cc2ccc(CNC(=O)OCc3ccc4c(Cl)cc(Cl)c(O)c4n3)cc2)c1=O`, the growth was 67.9%.
In the case of `O=[N+]([O-])c1cccc(-c2nc3sccn3c2-c2ccnc(NCCCNS(=O)(=O)c3cccc(F)c3)n2)c1`, the growth was -21.5% (active).
Regarding `Cn1cc(-c2nonc2-c2c[nH]c3ccc(F)cc23)c2cc(Br)ccc21`, the growth is 56.5%.
Regarding `N#Cc1ncc(-c2ccc(C(F)(F)F)cc2)c(NC2CCCCCC2)n1`, the growth is 6.7% (active).
On to `O=C(CCl)n1nnnc1Cc1ccccc1`, for which the growth was 83.5%.
Take `Nc1nc(Cl)cc(=O)n1Cc1ccccc1`: the growth is 100%.
As for `CC(C)(C)c1cc(/C=N\NC(=O)/C=C/C=C/c2ccc3c(c2)OCO3)c(O)c(C(C)(C)C)c1`, the growth was 84.1%.
For `Cc1cccc2c1C[C@@]1(C2=O)C(c2ccc(C(C)(C)C)cc2)=NOS1=O` (stereo not given in full), the growth was 100%.
The figure for `COc1cc(C2CC(c3ccc(Nc4nc(Nc5ccc(F)cc5)nc(Nc5ccc(Cl)cc5)n4)cc3)=NN2C(C)=O)cc(OC)c1OC` (stereo not given) is 35.2%; for `Cn1ccnc1C(=O)/C=C/c1ccc(CC(=O)NC2CCCCC2)cc1` it is 68.1%.
As for `Cn1cc(-c2nonc2-c2c[nH]c3ccc(F)cc23)c2cccnc21`, the growth is 91.7%.
For the compound `COc1ccc(/C=C2\CN(Cc3cn(CCNc4ccnc5cc(Cl)ccc45)nn3)C/C(=C\c3ccc(OC)c(OC)c3)C2=O)cc1OC`, the growth is -11.3% (active).
Regarding `COc1cc(/C=C2\COc3ccc(-c4ccccc4)cc3C2=O)cc(OC)c1`, the growth is 42.9%.
The figure for `COc1cc(/C=C/c2cc(/C=C/c3ccc(O)c(OC)c3)n(C(=O)Nc3ccc(C)cc3C)n2)ccc1O` is -30.4% (active).
Turning to `COc1cc(-c2cc(-c3nc4ccc(Cl)cc4[nH]3)[nH]n2)cc(OC)c1OC`, the growth is 38.4%.
The figure for `CC/C=C\C[C@@H](O)C/C=C1/C(=O)C=C[C@H]1C/C=C\CCCC(=O)OC` is -15.6% (active).
For the compound `NS(=O)(=O)c1ccc(N/C=C/C(=O)c2cc3ccccc3oc2=O)cc1`, the growth was 100%.
On to `COc1ccc(C(=S)N2CCN(c3cccc(Cl)c3)CC2)cc1`, for which the growth is 130%.
The figure for `OC(c1cccc(C(F)(F)F)c1)c1cnccc1NC1CCCCC1` (stereo not given) is 45.3%.
